We go through 40 compounds from PubChem BioAssay (Tox21).

“And” between values parts separate entries of the source, which are not always exact repeats. Identical values can stand only once. Records with an inconclusive call do not appear. Where a call stands in place of a potency, no number is given. More than one record can exist for a structure, and the calls need not agree. The source made the active and inactive calls. The call rests on the fitted dose curve.
Potency means the concentration at half of the fitted maximal effect.

Chain of Thyrotropin receptor (Homo sapiens) (P16473 whole entry, looked up): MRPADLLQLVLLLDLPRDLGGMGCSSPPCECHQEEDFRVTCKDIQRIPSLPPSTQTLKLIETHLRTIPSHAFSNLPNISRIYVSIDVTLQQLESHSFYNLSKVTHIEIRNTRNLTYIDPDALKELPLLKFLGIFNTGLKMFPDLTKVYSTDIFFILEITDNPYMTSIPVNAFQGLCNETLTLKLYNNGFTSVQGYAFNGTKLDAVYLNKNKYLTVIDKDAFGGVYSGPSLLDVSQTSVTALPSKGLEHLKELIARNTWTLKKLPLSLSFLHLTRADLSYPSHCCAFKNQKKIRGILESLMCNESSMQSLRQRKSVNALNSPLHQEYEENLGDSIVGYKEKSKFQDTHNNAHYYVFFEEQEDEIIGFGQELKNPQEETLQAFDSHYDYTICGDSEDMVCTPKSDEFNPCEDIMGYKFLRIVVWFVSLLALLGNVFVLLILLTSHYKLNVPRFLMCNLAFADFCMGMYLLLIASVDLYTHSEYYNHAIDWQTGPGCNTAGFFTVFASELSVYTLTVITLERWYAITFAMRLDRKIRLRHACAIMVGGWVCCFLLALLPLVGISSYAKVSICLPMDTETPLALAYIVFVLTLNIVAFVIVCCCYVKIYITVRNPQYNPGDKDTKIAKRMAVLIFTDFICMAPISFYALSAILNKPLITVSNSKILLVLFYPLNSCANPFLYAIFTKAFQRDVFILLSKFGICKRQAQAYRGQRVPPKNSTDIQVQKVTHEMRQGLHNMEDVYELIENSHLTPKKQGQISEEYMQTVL

The test concerns the target Thyrotropin receptor (Homo sapiens) (UniProt P16473). As to the kind of experiment: qHTS assay to identify small molecule agonists of the thyroid stimulating hormone receptor (TSHR) signaling pathway (AID 1224843). Further: nearly all actives have a fitted effect of over 45% in size. The settings on record: TSHR-HEK293 cells, cAMP HTRF, agonist mode, 30 min; series mostly up to 92.4 µM. From the text:
National Center for Advancing Translational Sciences [NCATS]
NIH Chemical Genomics Center [NCGC]
U.S. Environmental Protection Agency [EPA]
National Institutes of Environmental Health Sciences [NIEHS]
National Toxicology Program [NTP]
U.S. Food and Drug Administration [FDA]
TSHR is the receptor for thyrotropin (thyroid stimulating hormone or TSH), a member of the glycoprotein hormone family. TSH is released by the anterior pituitary gland and is the main regulator of thyroid gland growth and development. Upon binding circulating thyrotropin, a G-protein signal cascade activates adenylyl cyclase and […] cAMP concentration is increased. cAMP is a key second messenger involved extensively in cellular signal transduction pathways associated with the majority of G-protein coupled receptors (GPCRs). The activation of these GPCRs by neurotransmitters, lipids, nucleotides, peptides and hormones results in the activation or the inhibition of plasma membrane-bound adenylate cyclase through heterotrimeric G-proteins. A cell-based TSHR assay was used to screen the Tox21 10K library for compounds that can modulate TSHR in agonist mode.
Tox21 Assay Protocol Summary:
TSHR-Hek293 cells were dispensed at 800 cells/4uL/well in 1536-well white plates using a Multidrop dispenser. […] The plates were incubated at room temperature for 30 min. 2.5 ul/well of cAMP-d2 and 2.5ul/well of anti-cAMP-cryptate was added respectively into the assay plates using a Flying Reagent Dispenser. After 1 hr incubation at room temperature, the fluorescence intensity in the plates was measured using an Envision plate reader. Each test compound was measured at 15 concentrations and in triplicates.
In general terms: qHTS replaces the single test concentration by a dilution series.
Consider `CC(=O)Oc1c(C)c(C)c2c(c1C)CC[C@@](C)(CCC[C@H](C)CCC[C@H](C)CCCC(C)C)O2`, for which the Potency result is “inactive”.
Then `CC(=O)O[C@]1(C(C)=O)CC[C@H]2[C@@H]3C=C(C)C4=CC(=O)CC[C@]4(C)[C@H]3CC[C@@]21C`, with “inactive”; and `O=C(O)c1ccc(O)cc1`, with “inactive”.
To `Nc1cc(Cl)c(N)c(Cl)c1` belongs “inactive”; to `c1ccc2cc3ccccc3cc2c1`, “inactive”; to `O=Cc1ccccc1C=O`, 38.6 µM (active) and inactive.
Consider `CC(C)(Oc1ccc(Cl)cc1)C(=O)O`, for which the Potency entry is “inactive”.
As for `OCCNCCO`, the Potency entry is “inactive”.
Regarding `Nc1cc([N+](=O)[O-])ccc1C(=O)O`, the Potency entry was “inactive”.
Then `O=C(O)c1cc(=O)[nH]c(=O)[nH]1`, with “inactive”; and `CN(Cc1cnc2nc(N)nc(N)c2n1)c1ccc(C(=O)N[C@@H](CCC(=O)O)C(=O)O)cc1`, with “inactive”.
With `O=C(O)CCCC(=O)O`, the Potency entry was “inactive”.
`CN(C)CCCN1c2ccccc2Sc2ccc(Cl)cc21`: the Potency result was “inactive”.
`COc1ccc(-c2coc3cc(O)cc(O)c3c2=O)cc1`: the Potency result was “inactive”.
Turning to `c1ccc2c(c1)ccc1cc3c(ccc4ccccc43)cc12`, the Potency entry was “inactive”.
`CC(=O)Nc1ccc2c(c1)Cc1cc(NC(C)=O)ccc1-2`: the Potency result was “inactive”.
Take `Cc1ccc(/C(=C\CN2CCCC2)c2ccccn2)cc1`: the Potency result was “inactive”.
Then `Cc1ccc(S(=O)(=O)O)cc1C`, with “inactive”; and `O=S1(=O)CCCO1`, with “inactive”; and `CCCCCCCCCCC(CO)CCCCCCCC` (stereo not given), with “inactive”.
Then `C=C[C@@]1(C)CC(=O)[C@]2(O)[C@@]3(C)[C@@H](O)CCC(C)(C)[C@@H]3[C@H](O)[C@H](OC(C)=O)[C@@]2(C)O1`, with 17.2 nM (active) and 18.8 nM (active).
To `COc1ccc2nc(N)sc2c1` belongs “inactive”; to `CC1(C)OC(=O)NC1=O`, “inactive”.
For `CCCCCCCC/C=C\CCCCCCCC(=O)O`, the Potency entry is “inactive”.
To `O=[Se](O)O` belongs “inactive”.
To `CN(C)/N=N/c1nc[nH]c1C(N)=O` belongs “inactive”.
To `CCC/C=C/C=O` belongs “inactive”; to `C[N+](C)(C)CCO`, “inactive”; to `CCO[Si](CCCNC(N)=O)(OCC)OCC`, “inactive”.
Consider `C1COCCN1`, for which the Potency entry was “inactive”.
To `Cc1ccc(C(C)(C)C)cc1` belongs “inactive”.
Take `C[C@]12C=CC(=O)C=C1CC[C@H]1[C@@H]3C[C@@H](O)[C@](O)(C(=O)CO)[C@@]3(C)C[C@H](O)[C@@]12F`: the Potency entry was “inactive”.
To `COC(=O)C(C)Oc1ccc(Oc2ncc(C(F)(F)F)cc2Cl)cc1` (stereo not given) belongs “inactive”.
On to `c1ccc2c(c1)ccc1ncccc12`, for which the Potency result was “inactive”.
Then `FC(F)(F)C(Cl)Br` (stereo not given), with “inactive”; and `C1CN(SSN2CCOCC2)CCO1`, with “inactive”; and `COc1ccc(C(=O)c2ccccc2O)c(O)c1`, with “inactive”.
Take `CCCOCCO`: the Potency result was “inactive”.
To `NCCS(=O)(=O)O` belongs “inactive”.
On to `C/C=C/C(=O)N(CC)c1ccccc1C`, for which the Potency result is “inactive”.
